# Most compounds without a hit are left out; they make up all but 2.4% or so of the library.
# TLR9-MyD88 inh – blocks human TLR9 binding to MyD88; actives 0.21% (n = 340,000); inhibition, % at 4.98 µM; AID 504734; CHO BLA complementation TLR9-MyD88, CCF4 FRET ratio; Q9NR96+Q99836;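 active = inhibition above the mean over all tested compounds plus 3 SD, cut at about 21% in these data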;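 also: 0% = DMSO only wells and 100% = clavulanate BLA inhibitor control wells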
# m5-HT2A agonist – mouse HTR2A agonism via beta-arrestin recruitment | P35363 | CHO-K1 mHTR2A beta-arrestin complementation, luminescence; percent of 30 µM serotonin response | activation, % at 7.6 µM | actives 0.66% (n = 360,000) | AID 624169;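 active = activation above a run cutoff, the mean activation of all tested compounds plus 3 SD, cut at about 14% in these data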;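 also: 0% = plate median of compound wells and 100% = 30 µM serotonin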
# ANO1 block – mouse TMEM16A channel inhibition, primary screen; Q8BHY3; HEK293 TMEM16A/YFP iodide influx fluorescence, ionomycin; normalized B-score (activity score, 25-100; higher = stronger inhibition) at 10 µM; actives 1.2% (n = 310,000);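 active = ratio plate-corrected score three or more library SD toward inhibition, starting fluorescence score within five deviations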;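 also: score derived from kinetic fluorescence span divided by baseline fluorescence per well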
# Target sequence (Q8BHY3 whole entry, looked up): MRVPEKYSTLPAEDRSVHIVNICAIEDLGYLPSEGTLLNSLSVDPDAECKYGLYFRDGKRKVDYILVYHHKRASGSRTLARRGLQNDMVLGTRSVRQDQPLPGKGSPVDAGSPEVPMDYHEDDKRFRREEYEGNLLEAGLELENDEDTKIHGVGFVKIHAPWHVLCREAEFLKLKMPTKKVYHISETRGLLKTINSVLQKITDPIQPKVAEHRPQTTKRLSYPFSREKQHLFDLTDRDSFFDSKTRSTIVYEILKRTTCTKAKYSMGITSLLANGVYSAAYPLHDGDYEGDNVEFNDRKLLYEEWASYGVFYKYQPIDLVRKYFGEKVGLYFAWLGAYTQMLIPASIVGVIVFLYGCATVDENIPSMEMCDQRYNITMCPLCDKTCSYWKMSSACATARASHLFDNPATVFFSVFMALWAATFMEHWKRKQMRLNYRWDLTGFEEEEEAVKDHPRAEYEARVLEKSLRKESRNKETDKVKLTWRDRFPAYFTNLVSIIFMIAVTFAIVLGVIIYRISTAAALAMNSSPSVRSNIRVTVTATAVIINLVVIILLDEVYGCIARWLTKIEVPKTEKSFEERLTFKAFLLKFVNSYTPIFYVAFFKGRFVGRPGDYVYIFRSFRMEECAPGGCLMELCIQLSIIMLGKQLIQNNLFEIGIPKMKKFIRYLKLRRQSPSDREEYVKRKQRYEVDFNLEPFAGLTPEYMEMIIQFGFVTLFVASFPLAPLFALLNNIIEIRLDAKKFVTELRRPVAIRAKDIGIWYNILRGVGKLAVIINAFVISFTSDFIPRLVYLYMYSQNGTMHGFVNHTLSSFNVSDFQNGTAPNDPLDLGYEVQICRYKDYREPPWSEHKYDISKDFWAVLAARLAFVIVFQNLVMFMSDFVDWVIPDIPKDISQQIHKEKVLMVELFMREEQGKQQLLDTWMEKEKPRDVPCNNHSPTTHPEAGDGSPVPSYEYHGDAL
# NOD2 RIPK2 PPI – inhibitors of human NOD2-RIPK2 interaction. CHO BLA complementation NOD2-RIPK2, CCF4 ratio. inhibition, % at 4.98 µM. actives 0.38% (n = 360,000). AID 624267; in the data active = inhibition above about 21%;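 also: 0% = vehicle only and 100% = reference blocker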
# TMEM16A act – activates or potentiates the mouse TMEM16A chloride channel | Q8BHY3 | HEK293 TMEM16A/YFP-H148Q/I152L, iodide quench fluorescence; stronger effect = lower value | B-score at 10 µM | actives 0.3% (n = 340,000) | AID 623877;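 active = fluorescence-ratio B-score plate-corrected deviation score at least 3 library SD below zero, with starting fluorescence score within 5 deviations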;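 also: channel opened by trigger with iodide after compound preincubation; score built on the fluorescence ratio of max minus min over baseline; more negative score means more quench and so TMEM16A activation or potentiation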
# TLR4-MyD88 BLA – inhibitors of human TLR4-MyD88 binding | O00206+Q99836 | HeLa CL3-4 TLR4/MyD88 BLA complementation, FRET ratio | inhibition, % at 8.4 µM | actives 0.18% (n = 200,000); in the data active = inhibition above about 25%;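 also: 0% = vehicle and 100% = reference inhibitor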
# An asterisk follows results filed as active; i = inactive; x = not tested or not shown; ! = a repeat was not active.
SMILES,TLR9-MyD88 inh,m5-HT2A agonist,ANO1 block,NOD2 RIPK2 PPI,TMEM16A act,TLR4-MyD88 BLA
O=C(/C=C/c1ccccc1)OCCCCN=C1NS(=O)(=O)c2ccccc21,4,-3,i,1,i,-11
O=C(/C=C/c1ccc(Cl)cc1Cl)NCCSc1ccccc1,4,-7,25*,0,i,20
CCN(CCCNC(=O)CCc1nc(-c2ccc(OC)cc2)no1)c1cccc(C)c1,-1,0,100*,0,i,7
Cc1cc2ccccn2c1C(=O)c1nc(NCc2ccco2)ncc1Cl,2,1,i,0,i,-2
Cc1cccc2nc(COc3ccc(-c4ccccc4)cc3)cn12,x,x,100*,x,x,-5
O=C1Cc2ccccc2C(=O)N1Cc1cccc(Cl)c1,7,-3,i,-10,i,x
CC(C)=CCc1c(O)cc2oc3c(CC=C(C)C)c(O)c(O)c(CC=C(C)C)c3c(=O)c2c1O,10,7,100*,0,i,x
COc1ccccc1C1CC(c2cccc(NS(C)(=O)=O)c2)=NN1S(=O)(=O)c1ccccc1 (configuration not stated),2,-7,i,-1,-5*,x
Cc1ccc(F)c(NC(=O)/C(C#N)=C(\O)c2ccc(C(C)(C)C)cc2)c1,1,0,25*,-12,i,-5
CCCS(=O)(=O)N1CCN(C2Cc3ccccc3C2)CC1,6,-8,i,13,-13*,x
C=CCN1CCN(C(c2ccc(OC)c(OC)c2)c2nnnn2C(C)(C)C)CC1 (configuration not stated),-9,-9,x,-11,i,5
Cc1c(-n2c(-c3ccccc3Cl)n[nH]c2=S)c(=O)n(-c2ccccc2)n1C,1,0,i,-8,i,-3
Cc1ccc2c(c1)CCCN2C(=O)CCc1nc2ccccc2c(=O)[nH]1,-4,-5,x,-10,i,x
COC(=O)Cc1c(C)c2ccc(OCC(=O)N(C)C3CCS(=O)(=O)C3)cc2oc1=O (configuration not stated),3,-5,i,-3,i,x
CCOC(=O)C1CCN(Cc2cnc(Oc3ccc(OC)cc3)s2)CC1,1,22*,i,-7,i,-5
CC(Cc1ccc(O)c(O)c1)C(C)Cc1ccc(O)c(O)c1 (configuration not stated),x,x,100*,x,x,x
COc1ccc(OCCC(=O)OCC(=O)NCCC2=CCCCC2)cc1,-2,-4,i,4,-34*,4
Cc1cccc(NC(=O)C(CC(C)C)NC(=O)C2CCC(C)CC2)n1 (configuration not stated),7,-1,i,-3,i,-4
CN(Cc1ccccc1)CC(O)COc1ccc(CNCCc2ccncc2)cc1 (configuration not stated),4,-3,i,1,i,12
C=CCn1c(O)c(N=O)c2ccccc21,-3,3,i,5,i,x
COc1ccc(-c2ccc3c(c2)S(=O)(=O)c2cccc(C(=O)NC[C@@H]4CCCO4)c2C3=O)cc1OC,-7,15*,x,5,i,x
COc1ccc(CNC(=O)C2CC(c3ccc(OC)cc3)=NO2)cc1 (configuration not stated),-7,2,100*,-2,i,14
CCN1CCc2nc(N)sc2C1,-5,7,i,-1,i,-3
C#CCOCCOCCOCCNc1nc(N2CCN(C(=O)CCCCCCCCCCNC(=O)Cn3cc(CCCCCN)nn3)CC2)nc(N2CCN(C(=O)CCCCCCCCCCNC(=O)[C@H]([C@@H](C)CC)n3cc(CCCCCN)nn3)CC2)n1,5,1,25*,14,-13*,x
CC(O)CNc1nc2ccccc2n1-c1ncnc2sc3c(c12)CCC3 (configuration not stated),-3,18*,i,8,i,0
CCCCCCCCCCCCCCCCn1cc[n+](C)c1,2,-6,25*!,-3,i,2
CCc1nc(Nc2ccc(F)cc2)c2oc3ccccc3c2n1,-2,0,i,2,x,x
NS(=O)(=O)c1cccc(NC(=S)NCc2ccccc2)c1,1,-1,i,1,i,2

# Screening results from PubChem.
